# Results reported in PubChem BioAssay (Tox21).
# A number with no mark means an inactive call. Results filed as inconclusive are left out. A call without a number means that no potency is given here. Active and inactive are the calls of the source. Unless noted, the call rests on the fitted dose curve.
# How the values were obtained:
# [1] = Nuclear factor erythroid 2-related factor 2/antioxidant responsive element (Nrf2/ARE) small molecule agonists: qHTS cell viability counter screen in human keratinocytes (AID 1919968; active means well fitted curve in the direction sought with a large enough effect in the repeat runs; an effect the other way counts as inactive or inconclusive; further: nearly all actives have a fitted effect of over 55% in size)
# Outline: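 Parallel cytotoxicity read: KeratinoSens HaCaT cells, compound treatment 23 h, viability by CellTiter-Fluor fluorescence 1 h post-reagent.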
# [2] = Nuclear factor erythroid 2-related factor 2/antioxidant responsive element (Nrf2/ARE) small molecule agonists: luciferase reporter gene qHTS assay in human keratinocytes (AID 1919969); further: nearly all actives have a fitted effect of over 35% in size; further: potency means the concentration at half of the fitted maximal effect
# [3] = target: Gonadotropin-releasing hormone receptor (Homo sapiens) (UniProt P30968); assay: Human gonadotropin-releasing hormone receptor (GnRHR) small molecule agonists, calcium flux assay in GnRHR-HEK293 cells (AID 1920063); further: nearly all actives have a fitted effect of over 35% in size
# Outline: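 Calcium flux, agonist mode, human GnRHR stably integrated in HEK293; dye 1 h at 37 C before compound; Ex/Em=480/540 kinetic read, 3 min; 15 concentrations, triplicate.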
# [4] = target: KiSS-1 receptor (Homo sapiens) (UniProt Q969F8); assay: Human kisspeptin (KISS1R) small molecule agonists, calcium flux assay in KISS1R-HEK293 cells (AID 1920064; active means well fitted curve in the direction sought with a large enough effect in the repeat runs; an effect the other way counts as inactive or inconclusive)
# Outline: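 Triplicate 15-concentration series were applied to dye-loaded human KISS1R HEK293 cells, and agonist-evoked calcium fluorescence was captured for 3 min.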
# [5] = G protein-coupled receptor (GPCR) small molecule agonists, calcium flux assay: HEK293 wild type cell line counter screen (AID 1920065)
# Outline: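 Non-specific calcium responders were flagged by adding DMSO-dissolved compounds to dye-loaded cells and reading 480/540 nm fluorescence each second for 3 min; ATP served as positive control.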
# [6] = p53 small molecule agonists, cell-based qHTS assay with human liver microsomes (AID 1963577)
# Outline: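 Fluorescence of the beta-lactamase reporter in p53RE-bla cells, detected with LiveBLAzer substrate (2 h, room temperature, dark), served as the read-out after 16 h compound exposure at 37 C with human liver microsomes and NADPH, each 0.5 mg/mL final.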
# [7] = p53 small molecule agonists, cell-based qHTS assay with rat liver microsomes (AID 1963578)
# Outline: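 Cells carrying a p53 response element–beta-lactamase reporter were plated and rested 5 h, then dosed with compound in DMSO plus rat liver microsomes and NADPH, each at 0.5 mg/mL final. After 16 h at 37 C, LiveBLAzer substrate was added for 2 h.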
# [8] = p53 small molecule agonists, cell-based qHTS assay with human liver microsomes: qHTS cell viability counter screen (AID 1963579); further: nearly all actives have a fitted effect of over 45% in size
# Outline: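 Cytotoxicity counter screen: p53RE-bla, 4,000 cells/well; 5 h settle, 37 C/5% CO2; cpd + HLM 0.5 mg/mL + NADPH 0.5 mg/mL (final); 16 h, 37 C; CellTiter-Glo, 30 min RT, luminescence.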
# [9] = p53 small molecule agonists, cell-based qHTS assay with rat liver microsomes: qHTS cell viability counter screen (AID 1963580); further: nearly all actives have a fitted effect of over 45% in size
# Outline: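 Cytotoxicity counter screen: intracellular ATP measured by CellTiter-Glo luminescence in the same wells as the beta-lactamase reporter read, on HCT-116 p53RE-bla cells exposed 16 h at 37 C to compounds with rat liver microsomes and NADPH, each 0.5 mg/mL final.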
# [10] = p53 small molecule agonists, cell-based qHTS assay: qHTS cell viability counter screen (AID 1963581); further: nearly all actives have a fitted effect of over 45% in size
# Outline: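 Multiplexed with the reporter read, a CellTiter-Glo step (30 min, room temperature) gauges ATP-based viability of HCT-116 p53RE-bla cells after 16 h compound incubation at 37 C.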
# [11] = p53 small molecule agonists, cell-based qHTS assay (AID 1963582; active means well fitted activation curve with a large enough effect in the signal ratio in the repeat runs, not every such curve was filed as active; the % refers to the signal ratio)
# Outline: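 Beta-lactamase reporter cells (p53RE-bla) treated with compounds for 16 h at 37 C; FRET substrate, 2 h, room temperature; fluorescence intensity.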
# [12] = target: 5-hydroxytryptamine receptor 2A (Homo sapiens) (UniProt P28223); assay: 5-hydroxytryptamine receptor 2A (HTR2A) small molecule antagonists, cell-based qHTS assay (AID 1963586); further: nearly all actives have a fitted effect of over 45% in size
# Outline: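 CHO cells stably expressing human HTR2A were plated for 18 h at 37 C, then loaded with calcium dye for 1 h. Compounds were preincubated 5 min at room temperature before DOI (4 nM solution) was added. Kinetic fluorescence was read for 3 min.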
# [13] = target: 5-hydroxytryptamine receptor 2A (Homo sapiens) (UniProt P28223); assay: 5-hydroxytryptamine receptor 2A (HTR2A) small molecule agonists, cell-based qHTS assay (AID 1963587); further: nearly all actives have a fitted effect of over 30% in size
# Outline: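 CHO cells stably expressing human HTR2A, plated 18 h, loaded with calcium dye 1 h at 37 C. Agonist mode: compounds added and intracellular calcium fluorescence recorded kinetically for 2 min at 1 sec intervals.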
# [14] = target: Muscarinic acetylcholine receptor M1 (Homo sapiens) (UniProt P11229); assay: Cholinergic receptor muscarinic 1 (CHRM1) small molecule antagonists, cell-based qHTS assay (AID 1963588); further: nearly all actives have a fitted effect of over 40% in size
# Outline: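 Compounds were tested at 15 concentrations in three independent runs. Dye-loaded CHRM1-CHO cells were exposed 5 min at room temperature before stimulation by acetylcholine added at 50nM. Intracellular calcium was read kinetically on FDSS for 3 min.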
# [15] = target: Muscarinic acetylcholine receptor M1 (Homo sapiens) (UniProt P11229); assay: Cholinergic receptor muscarinic 1 (CHRM1) small molecule agonists, cell-based qHTS assay (AID 1963589); further: nearly all actives have a fitted effect of over 35% in size
# Outline: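 qHTS, 15-point titration, 3 independent runs: compounds pin-transferred onto dye-loaded CHRM1-CHO cells (human M1), calcium fluorescence followed every second to detect agonism.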
# [16] = cAMP Responsive Elements (CRE) small molecule agonists, cell-based qHTS assay (AID 1963590)
# Outline: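 Quantitative HTS for CRE agonists: HEK 293T CRE-bla cells, overnight plating, 3 h compound incubation at 37 C/5% CO2, then 2 h room-temperature LiveBLAzer B/G FRET substrate loading.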
# [17] = cAMP Responsive Elements (CRE) small molecule antagonists, cell-based qHTS assay (AID 1963591; active means well fitted inhibition curve with a large enough effect in the signal ratio in the repeat runs, not every such curve was filed as active; the % refers to the signal ratio)
# Outline: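 Fluorescence intensity from cleaved LiveBLAzer B/G substrate (2 h, room temperature) quantified CRE-bla activity in HEK 293T cells exposed 3 h to compound with 0.25 uM final NKH477.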
# [18] = target: Beta-2 adrenergic receptor (Homo sapiens) (UniProt P07550); assay: Adrenergic beta2 receptor (ADRB2) small molecule antagonists, cell-based qHTS assay (AID 1963592); further: series mostly up to about 92 µM; nearly all actives have a fitted effect of over 50% in size
# Outline: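 Assay format: CHO-ADRB2 cells, 18-20hr seeding at 37C/5% CO2, then compound plus 1nM isoproterenol agonist mix for 0.5hr RT. Homogeneous time-resolved fluorescence cAMP detection after 1hr, expressed as 665/615 nm ratio.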
# [19] = target: Beta-2 adrenergic receptor (Homo sapiens) (UniProt P07550); assay: Adrenergic beta2 receptor (ADRB2) small molecule agonists, cell-based qHTS assay (AID 1963593);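 further: CHO cells stably overexpressing human ADRB2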
# Outline: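 CHO cells stably over-expressing ADRB2 were plated overnight at 37C, then dosed with compounds plus a stimulation mix containing 100uM IBMX and 25uM Ro-20-1724 for 0.5hr at room temperature. cAMP was measured by HTRF competition, 1hr.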
# [20] = target: D(2) dopamine receptor (Homo sapiens) (UniProt P14416); assay: Dopamine D2 receptor (DRD2) small molecule agonists, cell-based qHTS assay (AID 1963594); further: nearly all actives have a fitted effect of over 35% in size
# Outline: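 HEK293 cells stably expressing human DRD2, pre-treated with PDE inhibitor Ro20-1724 (0.1 mM final) and compound 10 min at room temperature, then stimulated with NKH477 (200nM […]) for 30 min. cAMP read by HTRF (665/620 nm).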
# Chain of 5-hydroxytryptamine receptor 2A (Homo sapiens) (P28223 whole entry, looked up): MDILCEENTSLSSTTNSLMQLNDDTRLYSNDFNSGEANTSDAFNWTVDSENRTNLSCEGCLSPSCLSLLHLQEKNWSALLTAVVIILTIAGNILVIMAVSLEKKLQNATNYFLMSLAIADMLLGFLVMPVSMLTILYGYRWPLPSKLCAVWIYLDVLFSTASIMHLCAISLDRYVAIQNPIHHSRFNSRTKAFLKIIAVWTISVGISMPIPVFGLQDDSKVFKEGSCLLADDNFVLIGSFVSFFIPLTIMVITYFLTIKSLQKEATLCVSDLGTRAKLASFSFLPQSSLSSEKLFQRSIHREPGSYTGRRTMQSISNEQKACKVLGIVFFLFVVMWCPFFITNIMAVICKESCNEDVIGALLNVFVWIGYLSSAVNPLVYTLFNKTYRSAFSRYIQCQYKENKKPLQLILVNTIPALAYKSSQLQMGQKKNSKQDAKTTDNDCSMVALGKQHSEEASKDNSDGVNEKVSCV
# Chain of Muscarinic acetylcholine receptor M1 (Homo sapiens) (P11229 whole entry, looked up): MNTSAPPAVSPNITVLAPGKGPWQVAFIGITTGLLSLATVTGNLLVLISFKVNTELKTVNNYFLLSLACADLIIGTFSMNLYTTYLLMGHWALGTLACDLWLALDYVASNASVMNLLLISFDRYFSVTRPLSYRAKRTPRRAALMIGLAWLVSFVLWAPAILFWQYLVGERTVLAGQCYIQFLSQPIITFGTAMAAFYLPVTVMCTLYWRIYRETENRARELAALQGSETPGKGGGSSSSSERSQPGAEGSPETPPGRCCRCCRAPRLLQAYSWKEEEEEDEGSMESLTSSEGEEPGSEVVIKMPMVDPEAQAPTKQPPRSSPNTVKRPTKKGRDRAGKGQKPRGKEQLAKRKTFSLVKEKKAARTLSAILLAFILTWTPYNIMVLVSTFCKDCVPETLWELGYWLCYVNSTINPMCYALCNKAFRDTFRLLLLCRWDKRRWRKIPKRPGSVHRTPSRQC
# Chain of KiSS-1 receptor (Homo sapiens) (Q969F8 whole entry, looked up): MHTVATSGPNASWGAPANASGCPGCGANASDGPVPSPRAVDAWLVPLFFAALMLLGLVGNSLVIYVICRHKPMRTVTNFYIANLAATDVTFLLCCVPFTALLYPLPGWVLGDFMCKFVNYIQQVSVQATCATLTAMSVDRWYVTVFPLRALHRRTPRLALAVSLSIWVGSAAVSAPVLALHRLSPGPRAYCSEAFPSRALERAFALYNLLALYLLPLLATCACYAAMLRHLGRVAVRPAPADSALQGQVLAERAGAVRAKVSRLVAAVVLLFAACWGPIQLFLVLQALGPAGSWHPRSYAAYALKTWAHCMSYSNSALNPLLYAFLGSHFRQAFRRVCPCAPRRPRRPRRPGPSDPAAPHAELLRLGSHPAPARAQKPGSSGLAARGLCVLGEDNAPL
# Chain of D(2) dopamine receptor (Homo sapiens) (P14416 whole entry, looked up): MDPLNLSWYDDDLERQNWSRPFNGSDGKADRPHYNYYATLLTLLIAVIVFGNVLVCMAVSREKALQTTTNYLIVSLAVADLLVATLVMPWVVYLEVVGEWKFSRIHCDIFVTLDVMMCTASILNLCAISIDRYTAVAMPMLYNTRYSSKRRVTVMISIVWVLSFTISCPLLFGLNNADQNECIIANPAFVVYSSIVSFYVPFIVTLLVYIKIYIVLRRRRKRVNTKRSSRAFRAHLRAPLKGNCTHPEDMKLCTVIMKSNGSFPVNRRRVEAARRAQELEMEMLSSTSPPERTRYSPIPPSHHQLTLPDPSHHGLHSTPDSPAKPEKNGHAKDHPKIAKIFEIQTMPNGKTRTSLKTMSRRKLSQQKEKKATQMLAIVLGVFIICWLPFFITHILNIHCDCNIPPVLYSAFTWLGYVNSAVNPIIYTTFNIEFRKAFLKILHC
# Chain of Gonadotropin-releasing hormone receptor (Homo sapiens) (P30968 whole entry, looked up): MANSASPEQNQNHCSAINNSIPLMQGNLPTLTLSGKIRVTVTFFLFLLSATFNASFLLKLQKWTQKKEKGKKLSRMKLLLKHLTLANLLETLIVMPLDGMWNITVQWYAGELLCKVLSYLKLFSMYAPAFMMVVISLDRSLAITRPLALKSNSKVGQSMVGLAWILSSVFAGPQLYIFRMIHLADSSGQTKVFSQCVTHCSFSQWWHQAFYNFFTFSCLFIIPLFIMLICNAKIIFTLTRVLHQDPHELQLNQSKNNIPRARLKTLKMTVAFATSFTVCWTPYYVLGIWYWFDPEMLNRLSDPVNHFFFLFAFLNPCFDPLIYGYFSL
# Chain of Beta-2 adrenergic receptor (Homo sapiens) (P07550 whole entry, looked up): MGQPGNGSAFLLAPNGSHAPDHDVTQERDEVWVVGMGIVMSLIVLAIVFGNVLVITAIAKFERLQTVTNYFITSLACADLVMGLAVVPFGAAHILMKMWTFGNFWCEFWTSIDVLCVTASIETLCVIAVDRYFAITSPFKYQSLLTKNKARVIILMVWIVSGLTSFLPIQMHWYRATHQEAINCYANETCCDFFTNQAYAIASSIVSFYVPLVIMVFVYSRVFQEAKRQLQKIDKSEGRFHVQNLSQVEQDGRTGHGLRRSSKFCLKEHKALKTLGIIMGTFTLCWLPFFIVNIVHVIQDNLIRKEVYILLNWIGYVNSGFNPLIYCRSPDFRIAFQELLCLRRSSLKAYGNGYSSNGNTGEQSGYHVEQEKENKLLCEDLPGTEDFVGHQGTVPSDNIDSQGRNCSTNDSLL
Compound,Potency [1],Potency [2],Potency [3],Potency [4],Potency [5],Potency [6],Potency [7],Potency [8],Potency [9],Potency [10],Potency [11],Potency [12],Potency [13],Potency [14],Potency [15],Potency [16],Potency [17],Potency [18],Potency [19],Potency [20]
CC(=O)C(C)O (stereo not given),inactive,inactive,inactive,inactive,inactive,inactive,inactive,inactive,inactive,inactive,inactive,inactive,inactive,inactive,inactive,inactive,inactive,inactive,inactive,inactive
O=S(=O)(O)CO,inactive,inactive,inactive,inactive,inactive,inactive,inactive,inactive,inactive,inactive,inactive,inactive,inactive,inactive,inactive,inactive,inactive,inactive,inactive,inactive
CN(C)CCCNCCCN(C)C,inactive,inactive,inactive,inactive,inactive,inactive,inactive,inactive,inactive,inactive,inactive,inactive,inactive,inactive,inactive,inactive,inactive,inactive,inactive,inactive
CC(C)OC(C)C,inactive,inactive,inactive,inactive,inactive,inactive,inactive,inactive,inactive,inactive,inactive,inactive,inactive,inactive,inactive,inactive,inactive,inactive,inactive,inactive
CC(=O)c1ccccc1N,inactive,inactive,inactive,inactive,inactive,inactive,inactive,inactive,inactive,inactive,inactive,inactive,inactive,inactive,inactive,inactive,inactive,inactive,inactive,inactive
N#Cc1ccc(C2CCCc3cncn32)cc1 (stereo not given),inactive,inactive,inactive,inactive,inactive,inactive,inactive,inactive,inactive,inactive,inactive,inactive,inactive,inactive,inactive,inactive,inactive,inactive,inactive,inactive
CCCSSCCC,inactive,inactive,inactive,inactive,inactive,inactive,inactive,inactive,inactive,inactive,inactive,inactive,inactive,inactive,inactive,inactive,inactive,inactive,inactive,inactive
COc1cccc(Br)c1,inactive,inactive,inactive,inactive,inactive,inactive,inactive,inactive,inactive,inactive,inactive,inactive,inactive,inactive,inactive,inactive,inactive,inactive,inactive,inactive
CC(C)(C)c1n[nH]c(=O)n(N)c1=O,inactive,inactive,inactive,inactive,inactive,inactive,inactive,inactive,inactive,inactive,inactive,inactive,inactive,inactive,inactive,inactive,inactive,inactive,inactive,inactive
CCN(CC)CCNC(=O)c1ccc(NC(C)=O)cc1,inactive,inactive,inactive,inactive,inactive,inactive,inactive,inactive,inactive,inactive,inactive,inactive,inactive,inactive,inactive,inactive,inactive,inactive,inactive,inactive
Clc1ccccc1-c1nc(-c2ccncc2)no1,inactive,2110 nM (active),inactive,inactive,inactive,inactive,inactive,inactive,inactive,inactive,inactive,inactive,inactive,inactive,inactive,inactive,inactive,inactive,inactive,inactive
CC(=O)N[C@H]1[C@H]([C@H](O)[C@H](O)CO)OC(C(=O)O)=C[C@@H]1N=C(N)N,inactive,inactive,inactive,inactive,inactive,inactive,inactive,inactive,inactive,inactive,inactive,inactive,inactive,inactive,inactive,inactive,inactive,inactive,inactive,inactive
CCCCOCCOCCOCCCC,inactive,inactive,inactive,inactive,inactive,inactive,inactive,inactive,inactive,inactive,inactive,inactive,inactive,inactive,inactive,inactive,inactive,inactive,inactive,inactive
C/C=C(\C)C(=O)OC/C=C(\C)CCC=C(C)C,inactive,inactive,inactive,inactive,inactive,inactive,inactive,inactive,inactive,inactive,inactive,inactive,inactive,inactive,inactive,inactive,inactive,inactive,inactive,inactive
